From the supplement of paper PMC10849652
Of roughly 8,800 targets only a part is listed; those with a hit were picked by preference. About 0.5% of all pairs of compound and target were hits. Values without a mark were called inactive.

Assays:
Assay in all cases: log2 fold change, soluble protein after heating vs DMSO (PISA); higher = thermal stabilisation; K562 lysate, 10 uM; active = over 0.2 and 3.5 SD of the protein, either way, in both replicates (recomputed)
erlotinib = compound: C#Cc1cccc(Nc2ncnc3cc(OCCOC)c(OCCOC)cc23)c1 [erlotinib]
Procedure, shortened: (§1)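 To prepare the extract, K562 pellets were dounce-homogenised in PBS pH 7.4 with 1 mM MgCl2, giving crude material at 1 mg/mL protein. This was treated with 10 μM compound for 30 min, then heated in aliquots for 3 min over 48°C-58°C before pooling and addition of NP-40 to 0.5% at 4°C. Centrifugation at 21,000xg for 90 min left soluble protein in the supernatant, which TMTpro 16plex LC-MS/MS quantified with equalised channel sums. Results are log-two fold changes in thermal stability compared with solvent controls, from duplicates.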

[1] = compound: C/C(=N\NC(=O)C1=CC(=CC=C1)S(=O)(=O)N2CCOCC2)/C3=C(C=CC(=C3)Cl)O
Procedure, shortened: as §1

[2] = compound: C1=CC(=CC=C1C2=NC3=C(N2)C=C(C=C3)C(=O)N)OC4=CC=C(C=C4)Cl
Procedure, shortened: as §1

[3] = compound: C1=CC2=C(C=CC(=C2)/C=C\3/C(=O)NC(=NCC4=CC=CS4)S3)N=C1
Procedure, shortened: as §1

[4] = compound: C1=CC2=NC=CN=C2C=C1/C=C/3\C(=O)NC(=O)S3
Procedure, shortened: as §1

[5] = compound: C1=CC=C(C=C1)C2=NC(=C(N2)C3=CC=NC=C3)C4=CC(=C(C=C4)Cl)O
Procedure, shortened: as §1

[6] = compound: C1=CC=C2C(=C1)C3=NNC4=CC=CC(=C43)C2=O
Procedure, shortened: as §1

[7] = compound: C1CCN(C1)C(=O)NC2=CC=CC(=C2)NC3=NC=C(C(=N3)NCCC4=CN=CN4)Br
Procedure, shortened: as §1

[8] = compound: C1CN(CCC1(CC2=CC=C(C=C2)Cl)N)C3=NC=NC4=C3C=CN4
Procedure, shortened: as §1

IRAK-1-4 Inhibitor I = compound: C1COCCN1CCN2C3=CC=CC=C3N=C2NC(=O)C4=CC(=CC=C4)[N+](=O)[O-] [IRAK-1-4 Inhibitor I]
Procedure, shortened: as §1

ibrutinib = compound: C=CC(=O)N1CCC[C@@H](n2nc(-c3ccc(Oc4ccccc4)cc3)c3c(N)ncnc32)C1 [ibrutinib]
Procedure, shortened: as §1

[9] = compound: CC(=O)c1cnc2ccc(-c3cc(Cl)c(O)c(Cl)c3)nc2c1N[C@H]1CC[C@H](CN(C)C)CC1
Procedure, shortened: as §1

ralimetinib = compound: CC(C)(C)Cn1c(N)nc2ccc(-c3[nH]c(C(C)(C)C)nc3-c3ccc(F)cc3)nc21 [ralimetinib]
Procedure, shortened: as §1

[10] = compound: CC(C)(O)CC(=O)NCCn1ccc2ncnc(Nc3ccc(Oc4cccc(C(F)(F)F)c4)c(Cl)c3)c21
Procedure, shortened: as §1

[11] = compound: CC(C)C1=C2N=C(C=C(N2N=C1)NCC3=CC=CC=C3)NCCCCCCN
Procedure, shortened: as §1

[12] = compound: CC1=C(C(CC(=O)N1)C2=CC=C(C=C2)C(F)(F)F)C(=O)NC3=C(C=C4C(=C3)C=NN4)F
Procedure, shortened: as §1

[13] = compound: CC1=C(C2=C(C=C1)C(=O)C3=CC=CC=C3N2CCCN)C
Procedure, shortened: as §1

[14] = compound: CC1=C(C=C(C=C1)NC(=O)C2=CC(=CC=C2)C(C)(C)C#N)NC3=CC4=C(C=C3)N=CN(C4=O)C
Procedure, shortened: as §1

[15] = compound: CC1=C(C=C(C=C1)NC(=O)C2=CC(=CC=C2)N(C)C)NC(=O)C3=CC=C(C=C3)O
Procedure, shortened: as §1

[16] = compound: CC1=CC=C(C=C1)SC2=C3C=C(SC3=CN=C2)C(=O)N
Procedure, shortened: as §1

UniProt Q9H974, sequence (Q9H974 whole entry, looked up): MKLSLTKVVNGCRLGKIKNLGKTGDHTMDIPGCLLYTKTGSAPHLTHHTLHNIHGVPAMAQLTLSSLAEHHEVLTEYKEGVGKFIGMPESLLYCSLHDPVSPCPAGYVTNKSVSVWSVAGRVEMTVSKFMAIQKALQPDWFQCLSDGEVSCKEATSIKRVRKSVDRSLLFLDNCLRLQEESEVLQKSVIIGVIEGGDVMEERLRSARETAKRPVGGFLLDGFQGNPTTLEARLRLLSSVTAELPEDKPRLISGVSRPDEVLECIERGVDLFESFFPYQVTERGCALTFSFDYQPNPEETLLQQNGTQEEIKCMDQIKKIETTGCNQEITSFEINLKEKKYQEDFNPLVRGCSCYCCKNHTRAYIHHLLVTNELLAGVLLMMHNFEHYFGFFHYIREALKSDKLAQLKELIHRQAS
UniProt Q96DM3, sequence (Q96DM3 whole entry, looked up): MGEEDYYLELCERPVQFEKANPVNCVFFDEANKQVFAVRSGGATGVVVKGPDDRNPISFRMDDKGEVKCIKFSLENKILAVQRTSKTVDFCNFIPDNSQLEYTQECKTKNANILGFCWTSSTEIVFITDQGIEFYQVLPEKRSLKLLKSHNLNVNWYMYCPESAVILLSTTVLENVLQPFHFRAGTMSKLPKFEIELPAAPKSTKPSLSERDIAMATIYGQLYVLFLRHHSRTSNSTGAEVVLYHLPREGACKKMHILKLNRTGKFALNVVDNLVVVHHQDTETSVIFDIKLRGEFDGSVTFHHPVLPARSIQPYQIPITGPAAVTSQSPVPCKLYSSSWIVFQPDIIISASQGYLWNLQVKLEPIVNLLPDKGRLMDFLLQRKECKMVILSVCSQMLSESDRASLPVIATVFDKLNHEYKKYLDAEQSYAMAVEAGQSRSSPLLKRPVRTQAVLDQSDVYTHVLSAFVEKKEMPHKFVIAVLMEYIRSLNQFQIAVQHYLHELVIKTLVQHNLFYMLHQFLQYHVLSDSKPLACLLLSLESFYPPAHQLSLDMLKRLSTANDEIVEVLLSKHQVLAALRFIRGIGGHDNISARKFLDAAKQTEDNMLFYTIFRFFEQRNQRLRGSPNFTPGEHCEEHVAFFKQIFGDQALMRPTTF
UniProt Q13464, sequence (Q13464 whole entry, looked up): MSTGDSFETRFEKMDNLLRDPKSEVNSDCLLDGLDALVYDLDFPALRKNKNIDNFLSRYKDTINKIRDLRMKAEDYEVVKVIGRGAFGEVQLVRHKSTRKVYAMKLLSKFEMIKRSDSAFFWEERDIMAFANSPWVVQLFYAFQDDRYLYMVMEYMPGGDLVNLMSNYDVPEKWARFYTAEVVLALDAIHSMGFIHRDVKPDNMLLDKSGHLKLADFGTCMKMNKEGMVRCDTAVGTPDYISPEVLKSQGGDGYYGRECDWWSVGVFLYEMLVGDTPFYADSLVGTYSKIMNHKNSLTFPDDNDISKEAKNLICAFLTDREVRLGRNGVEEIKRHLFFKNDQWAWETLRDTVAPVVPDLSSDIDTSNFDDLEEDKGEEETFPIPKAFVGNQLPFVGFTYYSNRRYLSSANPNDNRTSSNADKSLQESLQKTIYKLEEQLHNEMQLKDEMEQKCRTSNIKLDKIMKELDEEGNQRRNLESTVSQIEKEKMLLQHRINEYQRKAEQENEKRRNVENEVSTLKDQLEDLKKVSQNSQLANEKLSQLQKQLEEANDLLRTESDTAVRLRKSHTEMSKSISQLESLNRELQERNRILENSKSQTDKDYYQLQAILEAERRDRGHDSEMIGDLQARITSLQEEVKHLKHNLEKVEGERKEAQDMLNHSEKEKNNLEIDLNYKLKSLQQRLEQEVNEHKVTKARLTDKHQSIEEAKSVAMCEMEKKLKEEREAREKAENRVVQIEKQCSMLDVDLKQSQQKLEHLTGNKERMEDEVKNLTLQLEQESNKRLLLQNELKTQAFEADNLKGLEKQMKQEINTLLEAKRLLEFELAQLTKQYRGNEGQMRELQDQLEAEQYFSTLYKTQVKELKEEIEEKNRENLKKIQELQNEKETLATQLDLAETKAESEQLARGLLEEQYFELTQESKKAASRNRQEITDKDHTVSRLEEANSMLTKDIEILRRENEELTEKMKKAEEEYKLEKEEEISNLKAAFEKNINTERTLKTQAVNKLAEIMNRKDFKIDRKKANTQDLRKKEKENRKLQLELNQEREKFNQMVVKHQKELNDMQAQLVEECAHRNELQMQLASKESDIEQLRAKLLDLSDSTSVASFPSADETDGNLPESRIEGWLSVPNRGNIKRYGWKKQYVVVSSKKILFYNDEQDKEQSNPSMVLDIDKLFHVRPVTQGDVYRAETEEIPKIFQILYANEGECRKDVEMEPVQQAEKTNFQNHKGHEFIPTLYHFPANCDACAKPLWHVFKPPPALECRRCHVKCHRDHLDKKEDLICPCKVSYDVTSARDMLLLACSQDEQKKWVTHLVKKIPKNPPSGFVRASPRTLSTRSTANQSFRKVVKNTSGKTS
UniProt Q96HR9, sequence (Q96HR9 whole entry, looked up): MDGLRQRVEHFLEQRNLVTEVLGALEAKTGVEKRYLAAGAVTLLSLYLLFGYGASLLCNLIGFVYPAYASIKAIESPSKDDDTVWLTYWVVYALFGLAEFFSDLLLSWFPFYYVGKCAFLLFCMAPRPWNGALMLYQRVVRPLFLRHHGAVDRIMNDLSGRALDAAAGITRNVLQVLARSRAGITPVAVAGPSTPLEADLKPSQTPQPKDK
UniProt Q9NR31, sequence (Q9NR31 whole entry, looked up): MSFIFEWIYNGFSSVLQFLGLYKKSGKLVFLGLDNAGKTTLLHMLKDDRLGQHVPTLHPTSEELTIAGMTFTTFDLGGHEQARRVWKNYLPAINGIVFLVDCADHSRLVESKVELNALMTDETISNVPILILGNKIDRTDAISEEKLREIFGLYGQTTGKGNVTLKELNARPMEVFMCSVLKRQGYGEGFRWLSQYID
UniProt Q8IYW5, sequence (Q8IYW5 whole entry, looked up): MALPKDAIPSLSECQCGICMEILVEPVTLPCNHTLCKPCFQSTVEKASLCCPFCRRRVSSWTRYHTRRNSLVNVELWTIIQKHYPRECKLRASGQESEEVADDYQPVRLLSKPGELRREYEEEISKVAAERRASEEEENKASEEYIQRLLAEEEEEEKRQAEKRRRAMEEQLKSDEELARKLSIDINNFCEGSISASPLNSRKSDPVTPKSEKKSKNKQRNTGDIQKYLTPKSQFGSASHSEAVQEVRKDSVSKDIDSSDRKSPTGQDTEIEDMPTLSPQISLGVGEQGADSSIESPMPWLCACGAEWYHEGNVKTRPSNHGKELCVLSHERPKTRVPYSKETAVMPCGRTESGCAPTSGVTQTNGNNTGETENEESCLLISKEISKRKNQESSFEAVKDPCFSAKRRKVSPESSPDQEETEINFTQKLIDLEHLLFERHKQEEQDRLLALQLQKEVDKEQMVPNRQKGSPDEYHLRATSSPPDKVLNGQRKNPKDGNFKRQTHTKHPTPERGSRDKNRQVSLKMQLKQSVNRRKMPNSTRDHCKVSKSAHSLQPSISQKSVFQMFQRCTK
UniProt Q9UPU9, sequence (Q9UPU9 whole entry, looked up): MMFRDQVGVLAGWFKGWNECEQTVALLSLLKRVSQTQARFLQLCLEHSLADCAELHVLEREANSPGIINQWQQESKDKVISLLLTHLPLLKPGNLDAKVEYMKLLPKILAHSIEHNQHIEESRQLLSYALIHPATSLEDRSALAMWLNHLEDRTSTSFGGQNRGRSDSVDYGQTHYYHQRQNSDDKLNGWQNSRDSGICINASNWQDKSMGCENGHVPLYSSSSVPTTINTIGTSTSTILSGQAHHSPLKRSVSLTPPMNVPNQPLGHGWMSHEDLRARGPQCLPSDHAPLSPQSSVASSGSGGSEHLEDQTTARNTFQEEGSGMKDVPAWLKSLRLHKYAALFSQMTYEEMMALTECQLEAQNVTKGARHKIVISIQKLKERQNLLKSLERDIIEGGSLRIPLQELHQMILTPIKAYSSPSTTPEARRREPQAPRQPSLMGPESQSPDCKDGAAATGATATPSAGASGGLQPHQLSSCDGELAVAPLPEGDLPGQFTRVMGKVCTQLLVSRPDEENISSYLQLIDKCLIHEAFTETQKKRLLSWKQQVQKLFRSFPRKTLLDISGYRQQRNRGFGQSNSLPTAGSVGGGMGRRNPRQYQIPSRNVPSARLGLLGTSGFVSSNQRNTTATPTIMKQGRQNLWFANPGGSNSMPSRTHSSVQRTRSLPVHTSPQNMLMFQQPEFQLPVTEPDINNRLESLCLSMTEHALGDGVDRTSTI
UniProt Q9BUV8, sequence (Q9BUV8 whole entry, looked up): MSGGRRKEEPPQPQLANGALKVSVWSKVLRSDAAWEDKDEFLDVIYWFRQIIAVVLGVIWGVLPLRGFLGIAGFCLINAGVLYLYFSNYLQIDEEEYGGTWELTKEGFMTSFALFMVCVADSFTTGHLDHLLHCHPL
UniProt O43502, sequence (O43502 whole entry, looked up): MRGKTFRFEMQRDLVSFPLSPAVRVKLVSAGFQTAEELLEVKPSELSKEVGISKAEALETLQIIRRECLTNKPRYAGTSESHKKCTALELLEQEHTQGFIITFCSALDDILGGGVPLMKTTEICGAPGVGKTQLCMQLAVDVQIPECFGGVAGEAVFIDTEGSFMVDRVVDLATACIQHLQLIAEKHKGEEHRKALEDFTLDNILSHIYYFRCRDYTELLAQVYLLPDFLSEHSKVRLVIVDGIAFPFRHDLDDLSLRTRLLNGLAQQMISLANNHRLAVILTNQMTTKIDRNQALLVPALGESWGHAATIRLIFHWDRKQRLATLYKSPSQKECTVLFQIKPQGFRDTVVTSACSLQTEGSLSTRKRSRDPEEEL

Target | log2 fold change (erlotinib) | log2 fold change [1] | log2 fold change [2] | log2 fold change [3] | log2 fold change [4] | log2 fold change [5] | log2 fold change [6] | log2 fold change [7] | log2 fold change [8] | log2 fold change (IRAK-1-4 Inhibitor I) | log2 fold change (ibrutinib) | log2 fold change [9] | log2 fold change (ralimetinib) | log2 fold change [10] | log2 fold change [11] | log2 fold change [12] | log2 fold change [13] | log2 fold change [14] | log2 fold change [15] | log2 fold change [16]
RNF168 (UniProt Q8IYW5) | -0.018 | -0.023 | 0.001 | -0.081 | 0.037 | -0.007 | -0.114 | -0.311 (active) | 0.053 | 0.008 | 0.155 | 0.144 | 0.004 | -0.041 | -0.034 | -0.071 | 0.031 | 0.026 | -0.04 | 0.011
ROCK1 (UniProt Q13464) | -0.01 | 0.029 | 0 | 0.075 | -0.036 | -0.004 | -0.041 | 0.008 | 0.075 | 0.004 | -0.002 | -0.027 | -0.005 | -0.021 | -0.003 | 0.096 | -0.041 | 0.006 | 0.024 | 0.002
RPL36AL (UniProt Q969Q0) | -0.036 | -0.098 | -0.012 | 0.061 | -0.029 | 0.029 | 0.048 | 0.049 | -0.05 | -0.109 | -0.038 | 0.004 | -0.018 | 0.088 | -0.004 | -0.001 | 0.068 | -0.038 | 0.013 | 0.052
SAR1A (UniProt Q9NR31) | -0.268 | -0.112 | 0.05 | -0.019 | -0.063 | -0.056 | 0.048 | -0.08 | 0.001 | -0.029 | -0.082 | -0.105 | 0.027 | -0.028 | 0.026 | 0.163 | -0.042 | 0.021 | -0.045 | 0.112
RAPGEF4 (UniProt Q8WZA2) | 0.181 | 0.057 | 0.049 | -0.016 | -0.019 | -0.092 | -0.195 | -0.043 | 0.12 | 0.184 | -0.026 | -0.129 | -0.001 | -0.328 | 0.044 |  | 0.046 | 0.442 | -0.004 | -0.166
RAD51C (UniProt O43502) | 0 | -0.053 | 0.023 | -0.074 | -0.003 | 0.001 | -0.004 | 0.017 | 0.02 | -0.051 | -0.015 | 0.055 | 0.044 | 0.009 | 0.067 | -0.015 | -0.039 | 0 | -0.037 | -0.051
REEP6 (UniProt Q96HR9) | -0.023 | -0.026 | 0.008 | 0.077 | -0.06 | -0.029 | -0.069 | 0.021 | -0.022 | -0.05 | -0.026 | -0.026 | 0.018 | -0.029 | -0.067 | -0.006 | -0.066 | 0.084 | 0.055 | 0.038
RPS29 (UniProt P62273) | 0.088 | 0.023 | 0.018 | -0.064 | -0.026 | 0.017 | 0.051 | 0.018 | -0.037 | 0.046 | 0.002 | 0.025 | -0.138 | 0.03 | -0.109 | 0.086 | -0.093 | -0.108 | -0.068 | 0.058
RAB5IF isoform 5 (UniProt Q9BUV8) | 0.193 | 0.021 | 0.082 | 0.001 | -0.052 |  | -0.036 | -0.065 | 0.034 |  | -0.039 | -0.029 |  |  | -0.163 | 0.086 | -0.165 |  |  | 0.073
RCOR3 isoform 3 (UniProt Q9P2K3) | -0.033 | 0.025 | 0.022 | 0.009 | -0.006 | -0.017 | -0.012 | -0.02 | -0.015 | -0.015 | -0.009 | -0.03 | 0.014 | -0.004 | 0.011 | 0 | 0.002 | -0.038 | 0.002 | -0.011
RAD50 isoform 2 (UniProt Q92878) | -0.009 | -0.007 | 0.019 | 0.006 | -0.014 | -0.023 | -0.039 | 0.005 | -0.01 | -0.054 | 0.002 | -0.01 | 0.01 | 0.018 | 0 | -0.001 | 0.03 | 0 | 0.017 | -0.006
RETREG2 (UniProt Q8NC44) | -0.08 | 0.036 | -0.115 | -0.055 | 0.049 | 0.035 | -0.063 | 0.022 | 0.075 | 0.106 | 0.011 | 0.009 | 0.071 | -0.129 | 0.062 | 0.127 |  | 0.051 | 0.116 | 0.011
SAMD4A (UniProt Q9UPU9) | -0.172 | -0.014 | 0.11 | 0.097 | -0.153 | 0.11 | -0.041 | -0.046 | 0.013 | 0.063 | -0.014 | 0.052 | 0.395 | 0.097 | 0.094 |  | -0.008 | 0.025 | 0.196 | 0.088
RAB3IL1 (UniProt E9PK89) | -0.016 | -0.075 | 0.124 | 0.013 | -0.048 | -0.04 | 0.093 | -0.034 | -0.12 | 0.109 | 0.066 | 0.045 | -0.028 | -0.08 | -0.069 | 0.052 | 0.071 | 0.025 | 0.135 | -0.031
RMC1 (UniProt Q96DM3) | 0.015 | -0.056 | 0.017 | -0.06 | 0.004 | -0.008 | -0.054 | -0.001 | 0.035 | 0.006 | -0.004 | 0.018 | 0.03 | -0.024 | -0.001 | -0.017 | -0.018 | 0.009 | 0.005 | 0.027
QTRT2 isoform 4 (UniProt Q9H974) | -0.024 | 0.082 | -0.032 | -0.019 | -0.048 | -0.009 | -0.007 | 0.007 | 0.022 | 0.006 | 0.01 | 0.002 | 0.014 | -0.028 | -0.014 | -0.035 | 0.006 | -0.025 | -0.003 | -0.013
